From PubChem BioAssay
Hits are enriched below; roughly 7.9% of the tested compounds scored in any of these assays.
MCF10A rerep: DNA re-replication induction in MCF 10a cells; Potency, µM (top dose mostly 46.1 µM), for inactives: top-dose activity, positive = re-replication, most hits filed as activators; 2.9% of 350,000 active; MCF 10A DNA re-replication, Hoechst nuclear intensity, 48 h; AID 624296; note: % of control where 0% means no effect; nearly all actives have a fitted effect of over 50% in size
HT1080 IDH1KD tx: kills HT-1080 cells with IDH1 knockdown. 2% of 360,000 active. Potency, µM (highest dose often 46.1 µM), for the others: at the highest dose activity, negative = toxicity, most hits filed as cytotoxic. HT-1080 IDH1 knockdown viability, ATP luminescence, 48 h. AID 686971;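 note: 0% = DMSO wells and -100% = cell-free medium wells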
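Knockdown cells (IDH1KD HT-1080) received compounds 2 h after plating at 750 cells/well and were kept 48 h at 37 °C in 5% FBS RPMI. A CellTiter-Glo luminescence read gave % activity for curve fitting.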
KB-V1 cytotox: kills drug-selected multidrug resistant KB-V1 cells; AID 1347076; Potency, µM (titrated, usually from 46.1 µM), usual class: cytotoxic; 3.4% of 400,000 active; KB-V1 MDR cells viability, CellTiter-Glo, 72 h; note: % is set by controls: 0 for no effect and ±100 for the full control effect; nearly all actives have a fitted effect of over 60% in size
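Cytotoxicity toward P-gp-expressing KB-V1 cells was determined as loss of CellTiter-Glo luminescence after 72 h at 37 degrees C. Compounds were tested in quantitative HTS format across a concentration range, with curves fitted to normalized data.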
KB-3-1 cytotox: KB-3-1 parental cell cytotoxicity; 1.4% of 400,000 active; KB-3-1 viability, CellTiter-Glo ATP luminescence, 72 h; Potency, µM (titrated, usually from 46.1 µM), hits mostly cytotoxic; note: % is set by controls: 0 for no effect and ±100 for the full control effect; nearly all actives have a fitted effect of over 60% in size
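KB-3-1 cells, DMEM (no phenol red) + 10% FBS; compound by pin transfer, 72 h, 37 °C. Readout: CellTiter-Glo luminescence after 10 min. Data normalized, curve-fitted.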
SW480 rereplic: DNA re-replication induction in SW480 cells. SW480 DNA re-replication, Hoechst DNA content imaging, 48 h. Potency, µM (highest dose often 46.1 µM), without a hit: at the top dose re-replication activation, most hits filed as activators. 1.8% of 340,000 active. AID 624297; note: % of control where 0% means no effect; nearly all actives have a fitted effect of over 55% in size
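SW480 cells exposed to compounds for 48 hr at 37 C, 5% CO2, then Hoechst-stained 40 min. Nuclear DNA content imaged by fluorescence scanning (405 nm excitation, 500-530 nm emission); re-replication scored as increased high-intensity nuclei.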
HT1080-NT tox: kills 2HG-producing HT-1080-NT fibrosarcoma cells | HT-1080-NT fibrosarcoma viability, CellTiter-Glo ATP luminescence, 48 h | 1.6% of 360,000 active | Potency, µM (top dose mostly 46.1 µM), inactives show at the top dose activity, negative = less viability, usual class: cytotoxic;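 note: NT is the 2HG producing partner of a matched IDH1 knockdown line; 0% = DMSO-treated cells and -100% = media-only wells without cells; nearly all actives have a fitted effect of over 55% in size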
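Read-out is CellTiter-Glo luminescence after 10 minutes at room temperature, following 48 hours' compound treatment of HT-1080-NT cells (750 cells/well, RPMI, 5% FBS, 37 degrees C).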
Numbers without * were called inactive; i = inactive; ? = inconclusive; · = not tested or not shown; [ ] = another dose, or the depositor's remark. Calls come from the whole dose curve; as a rule, active = well fitted curve in the direction sought with a large enough effect; inconclusive = small, poorly fitted or top-dose-only effect, or another doubt; inactive = no such curve, though single readings can be large; an effect the other way counts as inactive or inconclusive. Potency is the fitted concentration of half-maximal effect.

SMILES	MCF10A rerep	HT1080 IDH1KD tx	KB-V1 cytotox	KB-3-1 cytotox	SW480 rereplic	HT1080-NT tox
Cc1cc(/C=N\NC(=O)CC(=O)NC2CCCCC2)c(C)n1-c1ccc(Cl)cc1	20%	?	21µM*	i	10%	-4%
Cc1ccc(-c2nnn(CC(=O)N(CC(=O)NCC3CCCO3)c3ccc(F)c(Cl)c3)n2)o1 (stereo not given)	-3%	-6%	15µM*	i	-4%	2%
O=C(c1ccccc1)n1nc(-c2ccccc2)nc1NCc1ccc(F)cc1	·	·	i	i	·	·
O=C(C(=Cc1ccc(F)cc1)C(=O)c1ccccc1)c1ccccc1	·	?	21µM*	18µM*	·	?
COC(=O)c1sc(S(=O)(=O)N2CCCCC2)c(C(=O)OC)c1C	-1%	-17%	?	i	3%	-6%
CC(=O)Nc1cc(Br)ccc1O	0.73µM*	-1%	i	i	-11%	7%
COC(=O)C(NC(=O)C(CC(C)C)NC(=O)C1CCC(C)CC1)C(C)C (stereo not given)	6%	12%	?	i	7%	10%
COc1ccc(Cc2noc(-c3ccc(OC)c(OC)c3)n2)cc1OC	?	-23%	12µM*	i	?	-22%
COc1ccc(CCNC(=O)C(=O)NCC(c2ccco2)S(=O)(=O)c2cccs2)cc1 (stereo not given)	·	·	i	i	·	·
NC(=O)c1ccc(NC(=O)COC(=O)/C=C/c2cn(-c3ccccc3)nc2-c2cccnc2)cc1	-3%	-26%	i	i	5.2µM*	-20%
O=C(NNc1ncc(C(F)(F)F)cc1Cl)c1c(Cl)cccc1Cl	6.5µM*	7.3µM*	2.9µM*	5.8µM*	?	?
Cc1ccc2[nH]c3c(c2c1)CCNC3=O	0%	-15%	5.8µM*	?	-13%	-4%
Cc1cc(C(=O)Nc2cccc(F)c2)c2c(C)nn(-c3cccc(Cl)c3C)c2n1	·	·	i	?	·	·
O=C(CNC(=O)C(c1ccccc1)c1ccccc1)N/N=C/c1ccc(O)cc1O	?	7.3µM*	i	?	?	?
Cn1cc2ccc(-c3ccc4ncnc(NCc5cccs5)c4c3)cc2n1	·	·	i	i	·	·
COc1ccccc1NC(=O)c1cnc(Nc2ccccc2OC)c2ccccc12	?	?	9.2µM*	18µM*	2.8µM*	3.7µM*
COC(=O)CSc1ncnc2scc(-c3ccccc3)c12	0%	-7%	i	i	?	-23%
Cc1ccc(/C=C/C(=O)Nc2cccc([S+](=O)([O-])Nc3ccccc3F)c2)cc1	·	·	?	i	·	·
CCc1ccc(NC(=O)CN2C(=O)c3ccccc3Sc3ccc(C(=O)N4CCCC4)cc32)cc1	·	·	i	i	·	·
Cc1ccc(C(=O)OCC(=O)Nc2ccc(C)c(S(=O)(=O)N3CCCCC3)c2)o1	·	4%	i	i	·	-2%
C=CCOC(=O)Nc1nc(CCNC(=O)OCc2ccccc2)c(C(=O)OC)s1	·	9%	?	i	·	5%
Cn1cccc1C(C(=O)NC1CCCCC1)N(C(=O)Cc1cccs1)C1CC1 (stereo not given)	3%	-9%	6.5µM*	i	-2%	-4%
COc1ccccc1C(=O)Nc1cccc(C(=O)OCc2cc(=O)n3nc(C4CC4)sc3n2)c1	·	·	i	i	·	·
CC(C)Cc1ccc(-c2ccc3nccn3c2)cc1	·	?	i	i	·	?
COC(=O)C[C@H]1C=C[C@H](NC(=O)Nc2ccccc2OC)[C@@H](CO)O1	·	22%	i	i	·	8%
CC(=O)C1CCN(c2ncc(-c3ccc4c(c3)OCCCO4)s2)CC1	·	·	i	i	·	·
O=S(=O)(Nn1cnnc1)c1ccc(F)cc1	2.3µM*	-3%	i	i	27%	-5%
CCN(CC)S(=O)(=O)c1cccc(C(=O)Nc2ccc(Cl)cn2)c1	21%	-18%	12µM*	?	4%	1%
O=C(Cn1c(COc2ccc(Cl)cc2)nc2ccccc21)NCC(F)(F)F	1%	7%	i	i	-4%	5%
